The panel holds about 83,000 compounds, 20% with a hit somewhere; the sample as a whole holds those more often.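 The endpoint reported here, percent growth, reads 100 for growth as untreated, 0 for no net growth and -100 for all cells dead.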 A number with no mark means an inactive call. Activity calls are given as the source filed them. Rule for the calls: active = growth percent below 10; inactive = the rest.
Columns and labels:
Assay in all cases: NCI-60 one-dose screen, 48 h (100 = growth as untreated, 0 = no growth, -100 = all killed)
Details in all cases: 10 µM unless noted
RPMI-8226 leukemia = test system: RPMI-8226 leukemia
OVCAR-8 ovarian = test system: OVCAR-8 ovarian
OVCAR-5 ovarian = test system: OVCAR-5 ovarian
OVCAR-4 ovarian = test system: OVCAR-4 ovarian
SK-OV-3 ovarian = test system: SK-OV-3 ovarian
IGROV1 ovarian = test system: IGROV1 ovarian
OVCAR-3 ovarian = test system: OVCAR-3 ovarian
HS 578T breast = test system: HS 578T breast
NCI/ADR-RES ovarian = test system: NCI/ADR-RES ovarian

Row | SMILES | growth (RPMI-8226 leukemia) | growth (OVCAR-8 ovarian) | growth (OVCAR-5 ovarian) | growth (OVCAR-4 ovarian) | growth (SK-OV-3 ovarian) | growth (IGROV1 ovarian) | growth (OVCAR-3 ovarian) | growth (HS 578T breast) | growth (NCI/ADR-RES ovarian)
1 | CON1C(=O)CC[C@]2(C)[C@H]3CC[C@@H]4C([C@@]5(C)CCC(=O)O5)CC[C@@]4(C)[C@]3(C)CC[C@H]2C1(C)C (some centres undefined) | 98.6% | 102% | 98.4% | 92.8% | 104% | 111% | 110% | 101% | 97.1%
2 | N=C(N)c1ccc(-c2ccc(-c3ccc4ccccc4c3)s2)s1 | -18.3% (active) | 3.43% (active) | -0.924% (active) | -21.3% (active) | 95.7% | 5.62% (active) | -76.1% (active) | 91.6% | -42% (active)
3 | C=C(C)[C@@H]1CC[C@]2(C(=O)OC)CC[C@]3(C)[C@H](CC[C@@H]4[C@@]5(C)C/C(=C/c6cccc(I)c6)C(=O)C(C)(C)[C@@H]5CC[C@]43C)[C@@H]12 | 95.7% | 101% | 98.7% | 107% | 93.9% | 103% | 119% | 88% | 94.1%
4 | COc1cc(/C=C/C(=O)c2ccc(O)c(CN3CCN(c4cc5c(cc4F)c(=O)c(C(=O)O)cn5C4CC4)CC3)c2)cc(OC)c1OC | -3.9% (active) | 30.8% | 65.5% | 49.8% | 89.2% | 55% | 14% | 38.1% | 54.6%
5 | COc1ccc2c(c1)O/C(=C\c1cccc(OCC(=O)Nc3nc4c(s3)CCCC4)c1)C2=O | 49.6% | -23.4% (active) | 103% | 62.4% | 90.9% |  | 41.5% | 84% | -9.46% (active)
6 | Cc1oc(-c2ccc(Cl)cc2Cl)cc1C(=O)Nc1nccs1 | 98.4% | 80% | 83.1% | 7.78% (active) | 89.8% | 81.6% | 101% | 77.1% | 89.6%
7 | N#CN1CC[C@H](C(=O)Nc2cc3cc(C(N)=O)ccc3cn2)C1 | 8.19% (active) | 1.62% (active) | 5.15% (active) | 4.32% (active) | -10.2% (active) | 15.7% | -14.4% (active) | -0.591% (active) | 1.36% (active)
8 | COc1cc2nc(N3CCCC3)nc(Nc3ccccc3)c2cc1OC | -19.8% (active) | -30.1% (active) | -40.5% (active) | 25.1% | 48.5% | 23.3% | -70.4% (active) | -24.2% (active) | 18.4%
9 | N#Cc1c(-c2ccc(Cl)cc2)nc(N/N=C/c2cccc(Br)c2)nc1N1CCOCC1 | 56% | 101% | 82% | 95.6% | 109% | 83.6% | 94.8% | 82.1% | 90.6%
10 | Cn1c(O)c(N=NC(=O)c2cc(-c3ccccc3)on2)c2ccccc21 | 115% | 104% | 102% | 95.7% | 108% | 102% | 115% | 96.2% | 94.9%
11 | CN(C)S(=O)(=O)c1ccc(S(=O)(=O)Nc2cccc(Cl)c2N2CCCCC2)cc1 | 48% | 92% | 89.4% | 68.2% | 98.3% | 82.5% | 90.6% | 91.8% | 76.6%
12 | Cc1cc(NS(=O)(=O)c2ccc(-c3cnc(C4CC4)o3)cc2)ccc1Cl | 24.8% | 12.9% | 22% | 44.7% | 32.4% | 27.7% | -20.9% (active) | 11.9% | 0.314% (active)
13 | C=CC(=O)Nc1cccc(-c2nc(SC)nc(NCc3ccccc3)c2C#N)c1 | 38.5% | 39.8% | 85.4% | 48.5% | 72.2% | 57.3% | 48.4% | 51.8% | 48.3%
14 | COc1cc2nc(N3CCCC3)nc(NCC3CCCCC3)c2cc1OC | -38.2% (active) | 12.1% | 29.1% | 33.2% | 77.4% | 72.3% | 13.1% | -33.5% (active) | 35.3%
15 | O=C(/C=C/c1cccc([N+](=O)[O-])c1)c1ccc(O)c(CN2CCN(c3cc4c(cc3F)c(=O)c(C(=O)O)cn4C3CC3)CC2)c1 | -25.6% (active) | 27.4% | 12.4% | 37.4% | 72.9% | 28.8% | 7.92% (active) | 51.9% | 10.7%
16 | O=C(N/N=C/c1c[nH]c2ccccc12)c1cc(-c2ccccc2)on1 | 90% | 102% | 97.5% | 85.6% | 91% |  | 103% | 94.4% | 84.3%
17 | CC1=C(O)C(=O)C(C(C#N)(C#N)C(C#N)C#N)C1 (centres undefined) | 106% | 101% | 109% | 107% | 99% | 102% | 94.8% | 98.9% | 97.7%
18 | O=C(O)COc1ccc(Cl)cc1C1CCCCC1 | 102% | 103% | 107% | 109% | 107% | 117% | 115% | 105% | 104%
19 | COc1cccc(Nc2nc(SC)nc(-c3cccc([N+](=O)[O-])c3)c2C#N)c1 | 95% | 36.4% | 81.6% | -1.38% (active) | 31.3% | 74.7% | 51.8% | 45% | 70.2%

Row | SMILES | growth (RPMI-8226 leukemia) | growth (OVCAR-8 ovarian) | growth (OVCAR-5 ovarian) | growth (OVCAR-4 ovarian) | growth (SK-OV-3 ovarian) | growth (IGROV1 ovarian) | growth (OVCAR-3 ovarian) | growth (HS 578T breast) | growth (NCI/ADR-RES ovarian)
20 | C=CC(=O)Nc1cccc(-c2nc(SC)nc(NCCN3CCOCC3)c2C#N)c1 | 81.4% | 83.1% | 107% | 90.6% | 108% | 90.4% | 97.8% | 82.6% | 95%
21 | CSc1nc(-c2cccc(NC(=O)CCl)c2)c(C#N)c(=O)n1C | -18.3% (active) | 72.6% | 26.7% | 12.5% | 109% | -64.5% (active) | 8.91% (active) | 88.1% | 75.8%
22 | CN(C)S(=O)(=O)c1cccc(-c2nc3sc4c(c3c(=O)[nH]2)CCCC4)c1 | 23.9% | 13.4% | 23.3% | -56.4% (active) | 7.06% (active) |  | 19.5% | -4.53% (active) | 29.5%
23 | Cn1ncc2c(=O)nc3c(-c4ccccc4)n[nH]n3c21 | 123% | 99.8% | 109% | 100% | 103% |  | 95.4% | 108% | 105%
24 | COc1cccc(-c2nc3sccn3c2-c2ccnc(NCCCNS(=O)(=O)c3cccc(Cl)c3)c2)c1 | -9.68% (active) | 26.3% | 78.9% | 32.6% |  |  | 58% | 69.2% | 13.4%
25 | CCOc1nc(-c2ccccc2)cc2c(O)c(C(=O)O)[nH]c(=O)c12 | 58.1% | 107% | 104% | 99% | 97.5% |  | 101% | 104% | 60.9%
26 | O=C(/C=C/c1ccccc1)c1ccc(O)c(CN2CCN(c3cc4c(cc3F)c(=O)c(C(=O)O)cn4C3CC3)CC2)c1 | -7.8% (active) | 9.75% (active) | 38.2% |  | 20.3% |  | 18.4% | 31% | 49%
27 | C=CC(=O)Nc1cccc(Nc2nc(SC)nc(-c3cccc([N+](=O)[O-])c3)c2C#N)c1 | 48.2% | 43.4% | 71.8% |  | 74.3% | 54.9% | 19.9% | 53.7% | 61.8%
28 | COc1ccc2c(c1)c(-c1nonc1-c1cn(C)c3ccccc13)cn2C | 21.2% |  | 52% | 45.5% | 44.6% | 42.5% | 3.08% (active) | 16.7% | 17.1%
29 | Nc1ccn(-c2ccc(Br)cc2)c(=O)n1 | 95.9% | 117% | 84% | 104% | 162% |  | 48% | 122% | 89.5%
30 | CN(C)c1ccc(N=Nc2ccccn2)c(O)c1 | 16.2% |  | 68.6% | 28.3% |  | 14.9% | 33.2% | 60.9% | 12.4%
31 | C[n+]1ccccc1/C=C/c1ccc2cccc(O)c2n1 | 105% | 100% | 51.5% |  | 39.1% | 105% | 112% | 108% | 109%
32 | CSc1nc(NCCO)c(C#N)c(-c2cccc([N+](=O)[O-])c2)n1 | 103% |  | 98.1% | 105% | 102% | 97.9% | 112% | 93.4% | 98.1%
33 | COC(=O)[C@@H]1CCCN1C(=O)[C@@H]1CCCN1C(=O)[C@H](Cc1ccccc1)NC(=S)Nc1cc(C(F)(F)F)cc(C(F)(F)F)c1 | 43.9% | 41.6% | 88.4% |  | 98.1% | 108% | 24.6% | 83.7% | 
34 | CCOc1cc2ncc(C#N)c(Nc3ccc(OCc4cccc(F)c4)c(Cl)c3)c2cc1NC(=O)CC1CCSS1 (centres undefined) | 62.4% | 44.2% | 84.1% | -33.3% (active) |  | -2.65% (active) | 37.3% | 55.9% | 78.9%
35 | COc1cccc(-c2nc3sccn3c2-c2ccnc(NCCCNS(=O)(=O)c3c(Cl)cccc3Cl)c2)c1 | 4.47% (active) |  | 85.6% | 56.7% | 90.4% | 72.1% | 69.8% | 76.1% | 29.9%
36 | COc1cc(/C=C/c2cc(O)c3cc(C(C)=O)c(=O)oc3c2)cc2c1O[C@]1(C)CC[C@@H](O)C(C)(C)[C@H]1C2 | -22.6% (active) | 84.4% | 70.6% | 66.1% |  | 53.1% | 84.6% | 2.8% (active) | 83.6%
37 | CC[C@H]1OC(=O)[C@H](C)[C@@H](O[C@H]2C[C@@](C)(OC)[C@@H](O)[C@H](C)O2)[C@H](C)[C@@H](O[C@@H]2O[C@H](C)C[C@H](N(C)C)[C@H]2O)[C@](C)(O)C[C@H](C)CN(C)[C@H](C)[C@@H](O)[C@]1(C)O | 107% | 115% | 100% | 108% |  | 98.3% | 96% | -29.8% (active) | 95.2%
38 | O=C(N=Nc1c(O)[nH]c2ccccc12)c1cc(-c2ccccc2)on1 | 112% |  | 99.8% | 104% | 116% | 104% | 111% | 96.7% | 105%

— PubChem BioAssay (NCI)
